KCNQ2 pot: KCNQ2 (rat) channel potentiation | O88943 | CHO-K1 KCNQ2, FluxOR thallium flux fluorescence; stronger effect = higher value | B-score at 10 µM | 310,000 tested, 0.54% active | AID 2239;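 active means fluorescence ratio B-score at least 3 SD of library B-scores, with initial fluorescence B-score within 3 of them, cut at about 5.3 in these data; same plate scores as AID 2156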;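 further: B-score of peak minus minimum over baseline fluorescence ratio after K+ and Tl+ stimulus; positive B-score means potentiation of KCNQ2 with more thallium influx and brighter signal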
Target sequence (O88943 whole entry, looked up): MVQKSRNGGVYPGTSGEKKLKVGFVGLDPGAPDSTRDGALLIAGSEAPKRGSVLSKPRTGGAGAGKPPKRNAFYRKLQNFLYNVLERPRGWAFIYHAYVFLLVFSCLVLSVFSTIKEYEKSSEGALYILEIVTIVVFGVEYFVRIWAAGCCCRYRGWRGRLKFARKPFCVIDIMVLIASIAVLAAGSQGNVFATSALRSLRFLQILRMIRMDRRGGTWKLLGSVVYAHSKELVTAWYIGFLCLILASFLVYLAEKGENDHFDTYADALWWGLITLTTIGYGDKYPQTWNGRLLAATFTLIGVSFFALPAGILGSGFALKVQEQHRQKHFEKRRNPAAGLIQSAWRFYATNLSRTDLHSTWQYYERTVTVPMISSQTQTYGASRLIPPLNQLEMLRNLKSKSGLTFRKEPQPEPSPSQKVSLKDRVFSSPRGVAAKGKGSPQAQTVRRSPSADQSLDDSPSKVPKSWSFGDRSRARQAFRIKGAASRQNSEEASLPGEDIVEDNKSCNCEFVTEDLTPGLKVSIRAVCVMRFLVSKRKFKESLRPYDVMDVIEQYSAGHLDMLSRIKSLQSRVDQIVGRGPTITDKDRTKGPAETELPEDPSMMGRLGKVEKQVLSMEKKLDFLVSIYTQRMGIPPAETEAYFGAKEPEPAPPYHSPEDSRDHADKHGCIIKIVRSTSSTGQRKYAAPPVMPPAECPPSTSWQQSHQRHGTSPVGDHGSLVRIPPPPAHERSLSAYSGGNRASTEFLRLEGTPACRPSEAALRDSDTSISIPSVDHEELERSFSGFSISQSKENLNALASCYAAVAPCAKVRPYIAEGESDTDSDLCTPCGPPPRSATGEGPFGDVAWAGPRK
KCNQ2 block: KCNQ2 (rat) channel inhibition. O88943. CHO-K1 KCNQ2, FluxOR thallium flux, 20 min; stronger effect = lower value. B-score at 10 µM. 310,000 tested, 1.1% active;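 active means fluorescence ratio B-score at most minus 3 library SDs, with starting brightness B-score within 2 library SDs, cut at about -5.5 in these data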
Kir21 confirm: confirmation of mouse Kir2.1 potassium channel inhibitors. shares compounds with KCNQ2 pot. Kir2.1-expressing cells, FluxOR thallium flux fluorescence; stronger effect = lower value. Tl flux remaining, % of negative control (stronger effect = lower value), % at 10 µM. 2,300 tested, 41% active. AID 2032;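 active means Primary-screen hit whose thallium flux fell at least 3 control SD below untreated wells in both duplicates, with normal baseline fluorescence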
HEK293 ctr: counter-screen for Kir2.1 inhibitors: effect in parental HEK293 cells; FluxOR signal as % of negative control (100 = no effect), % at 10 µM; 2,300 tested, 19% active; FluxOR thallium flux fluorescence; 0% = unstimulated blank wells; AID 2105; shares compounds with KCNQ2 pot;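 active means dye signal at least 3 control SD above or below untreated wells in both duplicates, raw fluorescence within 3, either direction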;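 further: percent is based on the flux ratio of peak minus minimum fluorescence over baseline F0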
CHO-K1 Tl ctr: parental CHO-K1 activity in KCNQ2 potentiator counter-screen; shares compounds with KCNQ2 pot; 1,200 tested, 43% active; AID 2282; parental CHO-K1 cells, FluxOR thallium flux fluorescence; zero = vehicle mean+3SD, 100% = vehicle-minus-blank window; activity increase over 3SD of controls, % at 10 µM;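 active means signal rise of at least 3 SD above the untreated control mean, in both duplicate wells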;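 further: counter screen of KCNQ2 potentiator hits so any rise reflects channel-independent effects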
KCNQ1 sel pot: tests whether KCNQ2 potentiators also act on human KCNQ1. activation over 3SD threshold, % at 10 µM. CHO KCNQ1 stable, FluxOR thallium flux fluorescence; beyond 3SD, as % of vehicle-control signal. AID 2283. 1,200 tested, 28% active. shares compounds with KCNQ2 pot;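 active means fluorescence ratio rise of at least 3 SD of vehicle wells above their mean, in both replicate wells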
KCNQ2 pot confirm: rat KCNQ2 channel potentiator confirmation; shares compounds with KCNQ2 pot; CHO-KCNQ2 cells, FluxOR thallium flux fluorescence; 1,200 tested, 68% active; potentiation, less the hit threshold, % at 10 µM;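 active means fluorescence ratio rising 3 SD or more over the vehicle control mean in both replicates, plus primary screen hit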;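 further: peak minus minimum thallium fluorescence divided by baseline after K/Tl stimulus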
Kir2-1 sel: selectivity of KCNQ2 potentiators: effect on mouse Kir2.1; shares compounds with KCNQ2 pot; HEK293 Kir2.1, FluxOR thallium flux fluorescence; activity over 3SD threshold, % at 10 µM; 1,200 tested, 2% active;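 active means fluorescence ratio rise of at least 3 SD above the vehicle-control mean, seen in both replicates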
KCNQ2 W236L MoA: rat KCNQ2 W236L mutant potentiation by KCNQ2 potentiators; shares compounds with KCNQ2 pot; CHO KCNQ2-W236L, automated patch clamp current; current increase over 3SD of negative controls (%), stronger effect = higher value, % at 25 µM; 940 tested, 10% active; AID 2558;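 active means current increase at least 3 SD of the untreated controls above them in both duplicate recordings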
A number is an active result; i = inactive; nt = no result given. This is a sample that favours compounds with a hit; in the whole collection about 1.6% have one here.

SMILES	KCNQ2 pot	KCNQ2 block	others
CCN1/C(=C/c2ccc3ccccc3[n+]2CCCS(=O)(=O)[O-])C=Cc2cc(C)ccc21	i	i
CCn1c(=S)[nH]c2sc3c(c2c1=O)CCCC3	15.7	i	Kir21 confirm=i;HEK293 ctr=393.0%;CHO-K1 Tl ctr=40.5;KCNQ1 sel pot=i;KCNQ2 pot confirm=59.6;Kir2-1 sel=i;KCNQ2 W236L MoA=i
CCSc1ccc(/C(N)=N/OC(=O)c2cccs2)cn1	i	i
O=S(=O)(Nc1cccc(CCc2ccccn2)c1)c1ccc(Cl)cc1	nt	i	Kir21 confirm=i;HEK293 ctr=i
O=C(NC1CCCC1)C(c1ccccn1)N(C(=O)c1csnn1)c1ccccc1Br (centres undefined)	i	i
Cc1cc(NCc2ccccn2)n2ncc(-c3ccc(Cl)cc3)c2n1	i	i
Cc1cc(-c2ccccc2)c2c(=O)[nH][nH]c2n1	nt	i
CCCCOc1ccc(C(=O)N/C(=C\c2cccc([N+](=O)[O-])c2)C(=O)OCCC)cc1	nt	i
N#C/C(=C\c1cccnc1)c1ccccc1[N+](=O)[O-]	i	i
COc1cccc(CN(C)C(=O)c2sccc2-c2ccccc2)c1OC	nt	i
COc1ccc(S(=O)(=O)Nc2cc3c4c(oc3c3ccccc23)CCCC4=O)cc1	nt	i
COCCNc1oc(/C=C/c2ccccc2OC)nc1S(=O)(=O)c1ccccc1	i	i
CC(C)(C)Cc1nc2ccccc2n1CCc1ccccc1	nt	i	Kir21 confirm=53%;HEK293 ctr=i
NS(=O)(=O)c1ccc(CCNC(=O)c2cc3ccccc3oc2=O)cc1	i	i
N#Cc1c(-c2cccs2)nc(SCc2ccc(Cl)cc2)[nH]c1=O	6.11	i	Kir21 confirm=i;HEK293 ctr=59.5%;CHO-K1 Tl ctr=4.4;KCNQ1 sel pot=18.3;KCNQ2 pot confirm=15.4;Kir2-1 sel=i;KCNQ2 W236L MoA=i
Oc1ccc(Nc2nc(NCC3CCCO3)c3ccccc3n2)cc1 (centres undefined)	nt	i	Kir21 confirm=i;HEK293 ctr=i
Cc1nc(N2CCC(C)CC2)c2oc3ccccc3c2n1	nt	i
CC(C(=O)NCc1cccnc1)c1ccc([N+](=O)[O-])cc1 (centres undefined)	nt	i
Cc1nn(C(C)C(=O)NCCCN2CCCCCC2)c(=O)c2c1sc1ccccc12 (centres undefined)	nt	i
Cc1cc(C)nc(SCC(=O)N(C)CC(=O)Nc2c(Cl)cccc2Cl)n1	nt	i
Cc1cccc(C)c1NC(=S)NC(=O)c1ccc(Br)o1	14	i	Kir21 confirm=i;HEK293 ctr=i;CHO-K1 Tl ctr=0.9;KCNQ1 sel pot=i;KCNQ2 pot confirm=60;Kir2-1 sel=i;KCNQ2 W236L MoA=i
CC(O)c1nc2ccccc2n1CCCCOc1ccccc1 (centres undefined)	i	i
CC(=O)c1cccc(NC(=O)CCC(=O)Oc2ccc(C)cc2)c1	i	i
Cc1ccc(CNCCCSc2ncccn2)cc1	nt	i
COc1ccc(/C=C/C(=O)CC(O)(c2ccccc2)C(F)(F)F)cc1 (centres undefined)	nt	i
SMILES	KCNQ2 pot	KCNQ2 block	others
Cc1ccc(C(=O)c2cc([N+](=O)[O-])ccc2N2CCCCC2)cc1C	nt	i
Cc1cc(NS(=O)(=O)c2ccccc2)c(C)c(Cl)c1O	nt	i	Kir21 confirm=69%;HEK293 ctr=i
FC(F)(F)c1cccnc1Oc1ccc(C2=NCCS2)cc1	5.4	i	Kir21 confirm=i;HEK293 ctr=i;CHO-K1 Tl ctr=i;KCNQ1 sel pot=30;KCNQ2 pot confirm=13;Kir2-1 sel=i;KCNQ2 W236L MoA=i
CCOc1cccc(/C=N/Nc2nc(N3CCCC3)nc(N3CCCC3)n2)c1O	i	i
COc1ccc(OC)c(CCNC(=O)c2ccc3c(c2)N(Cc2ccc(F)cc2)CCS3)c1	nt	i
CN(CC1COc2ccccc2O1)C(=S)Nc1ccccc1 (centres undefined)	nt	i
Cc1ccc(S(=O)(=O)NN=C2C3CC4CC(C3)CC2C4)cc1[N+](=O)[O-]	i	i
CN(C(=O)CC1C(=O)NCCN1CC(c1ccccc1)c1ccccc1)C(C1CC1)C1CC1 (centres undefined)	nt	i
Cc1ccc(S(=O)(=O)CCC(=O)OCC(=O)Nc2cc(F)ccc2C)cc1	i	i
Cc1ccc(CNC(=O)[C@H](C)NC(=O)C2CCN(C(=O)[C@@H]3CCCN3C(=O)OC(C)(C)C)CC2)cc1	nt	i
O=C(O)c1ccc2c(c1)C(=O)N(c1nccs1)C2=O	i	i
CCn1cc(CN2CCC(n3nccc3NC(=O)C(OC)c3ccccc3)CC2)cn1 (centres undefined)	i	i
Cc1ccc(-c2cc(-c3n[nH]c(=S)o3)c3ccccc3n2)cc1	13.8	i	Kir21 confirm=i;HEK293 ctr=485.5%;CHO-K1 Tl ctr=47.4;KCNQ1 sel pot=i;KCNQ2 pot confirm=167.5;Kir2-1 sel=i;KCNQ2 W236L MoA=i
N#C/C(=C/c1ccc(N2CCCCC2)o1)c1cccc(F)c1	nt	i
Cc1ccc(S(=O)(=O)/N=C(/Nc2cccc(O)c2)c2ccccc2)cc1	i	i
CC1CCN(C(=S)NC(=O)c2ccc(C(C)(C)C)cc2)CC1	7.11	i	CHO-K1 Tl ctr=i;KCNQ1 sel pot=i;KCNQ2 pot confirm=5.8;Kir2-1 sel=i;KCNQ2 W236L MoA=i
O=[N+]([O-])c1cc(Cl)cc(/C=N/NC(=S)Nc2ccc(S(=O)(=O)N3CCOCC3)cc2)c1O	18	i	Kir21 confirm=i;HEK293 ctr=i;CHO-K1 Tl ctr=3.6;KCNQ1 sel pot=i;KCNQ2 pot confirm=39;Kir2-1 sel=i;KCNQ2 W236L MoA=3.7%
CN(C)C(CNC(=O)c1cccc(S(=O)(=O)NCc2ccccc2)c1)c1ccco1 (centres undefined)	nt	i
CN(C(=O)c1ccccc1F)C(c1ccccc1)c1ccccc1	nt	i	Kir21 confirm=66%;HEK293 ctr=i
COc1ccc(OC)c(NC(=S)N2c3ccccc3CC2C)c1 (centres undefined)	nt	i
O=C(CN1CCN(Cc2ccc(Cl)cc2)CC1)N1CCc2ccccc21	i	i	Kir21 confirm=35%;HEK293 ctr=i
CCSc1nc2c(c(-c3ccc(C)o3)c1C#N)CCCC2	nt	i
COc1cc(C2CC(=O)c3c(O)cc(O)cc3O2)ccc1O (centres undefined)	nt	i
COc1ccc(NC(=O)CSc2ccc3nnc(-c4cccnc4)n3n2)cc1OC	nt	i
Cc1cccc(N2CCN(C(=O)c3ccc4c(c3)NC(=O)C(CSCc3cccc(F)c3)N4)CC2)c1C (centres undefined)	i	i
O=C1NC2(CCCCCC2)C(=O)N1Cc1ccccc1	5.59	i	Kir21 confirm=i;HEK293 ctr=i;CHO-K1 Tl ctr=i;KCNQ1 sel pot=i;KCNQ2 pot confirm=i;Kir2-1 sel=i
Cc1ccc(S(=O)(=O)N(C)CC(O)Cn2c3ccccc3c3ccccc32)cc1 (centres undefined)	nt	i
CCN(CC)CCNC(=O)c1ccc(NC(=O)Cc2ccsc2)cc1	i	i
CCOC(=O)N1CCN(C(=O)c2cc(Cl)c(Cl)cc2C(=O)O)CC1	nt	i
CC(C)Cn1c(=O)c(C(=O)NCc2ccccn2)c(O)c2ccccc21	15	i	Kir21 confirm=i;HEK293 ctr=i;CHO-K1 Tl ctr=i;KCNQ1 sel pot=i;KCNQ2 pot confirm=i;Kir2-1 sel=i
